Experimental data as given in PubChem BioAssay (NCI).
About 83,000 compounds went through this panel and 20% of them were active in at least one assay; those are over-represented in the sample as a whole.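 Note: values are percent growth. 100 is the growth of untreated cells, values between 100 and 0 indicate rising inhibition; between -100 and 0 indicates cell death.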 Active and inactive are the calls of the source. The calls were made as follows: active = growth percent below 10; inactive = the rest.

Tests used:
Assay in all cases: NCI-60 one-dose screen, 48 h (100 = growth as untreated, 0 = no growth, -100 = all killed)
[1] = tested on: SR leukemia; conditions: 10 µM unless noted
[2] = tested on: RPMI-8226 leukemia; conditions: 10 µM unless noted
[3] = tested on: OVCAR-8 ovarian; conditions: 10 µM unless noted
[4] = tested on: OVCAR-5 ovarian; conditions: 10 µM unless noted
[5] = tested on: SK-OV-3 ovarian; conditions: 10 µM unless noted
[6] = tested on: IGROV1 ovarian; conditions: 10 µM unless noted
[7] = tested on: OVCAR-3 ovarian; conditions: 10 µM unless noted
[8] = tested on: HS 578T breast; conditions: 10 µM unless noted
[9] = tested on: NCI/ADR-RES ovarian; conditions: 10 µM unless noted
[10] = tested on: BT-549 breast; conditions: 10 µM unless noted
[11] = tested on: MDA-MB-435 melanoma; conditions: 10 µM unless noted
[12] = tested on: SW-620 colon; conditions: 10 µM unless noted
[13] = tested on: MCF7 breast; conditions: 10 µM unless noted
[14] = tested on: HCT-116 colon; conditions: 10 µM unless noted
[15] = tested on: HCC-2998 colon; conditions: 10 µM unless noted
[16] = tested on: KM12 colon; conditions: 10 µM unless noted
[17] = tested on: T-47D breast; conditions: 10 µM unless noted
[18] = tested on: OVCAR-4 ovarian; conditions: 10 µM

Measured: growth

C=C(C)[C@@H]1CC[C@]2(C(=O)N3CCN(C)CC3)CC[C@]3(C)[C@H](CC[C@@H]4[C@@]5(C)C/C(=C/c6ccncc6)[C@H](O)C(C)(C)[C@@H]5CC[C@]43C)[C@@H]12
active: [1] -14.3% [100 µM] | [2] -26.6% [100 µM] | [3] -57.9% [100 µM] | [4] 7.38% [100 µM] | [5] 0.185% [100 µM] | [6] -23.5% [100 µM] | [7] -50% [100 µM] | [8] -19.5% [100 µM] | [9] -64% [100 µM] | [10] -43% [100 µM] | [11] -39.7% [100 µM] | [12] -55.4% [100 µM] | [13] -60.6% [100 µM] | [14] -79.3% [100 µM] | [15] -80.7% [100 µM] | [16] -80.4% [100 µM]

C=C(C)[C@@H]1CC[C@]2(C(=O)NCCNCCNC(=O)OC(C)(C)C)CC[C@]3(C)[C@H](CC[C@@H]4[C@@]5(C)CCC(=O)C(C)(C)[C@@H]5CC[C@]43C)[C@@H]12
inactive: [1] 52.4% [100 µM] | [2] 22.2% [100 µM] | [3] 44.4% [100 µM] | [4] 60.4% [100 µM] | [6] 34.7% [100 µM] | [7] 32.3% [100 µM] | [8] 37.8% [100 µM] | [9] 52.2% [100 µM] | [17] 28% [100 µM] | [10] 54.2% [100 µM] | [11] 36.8% [100 µM] | [12] 28.8% [100 µM] | [13] 22.2% [100 µM] | [14] 17.5% [100 µM] | [15] 60.5% [100 µM] | [16] 34.3% [100 µM]

C=C(C)[C@@H]1CC[C@]2(C(N)=O)CC[C@]3(C)[C@H](CC[C@@H]4[C@@]5(C)C/C(=C/c6cccnc6)[C@H](O)C(C)(C)[C@@H]5CC[C@]43C)[C@@H]12
active: [11] 9% [100 µM] | [14] 7.1% [100 µM]
inactive: [1] 12.8% [100 µM] | [2] 13.1% [100 µM] | [3] 21.9% [100 µM] | [4] 14.1% [100 µM] | [5] 31.6% [100 µM] | [6] 17.5% [100 µM] | [7] 29.1% [100 µM] | [8] 43.2% [100 µM] | [9] 11.3% [100 µM] | [17] 16.1% [100 µM] | [12] 18.8% [100 µM] | [13] 11.3% [100 µM] | [15] 19.5% [100 µM] | [16] 14.2% [100 µM]

CC(C)C1=NOC(=O)C1=Cc1cn(-c2ccccc2)nc1-c1ccccc1
inactive: [3] 59.8% | [4] 102% | [18] 95.4% | [5] 112% | [6] 67.5% | [7] 88.4% | [8] 64% | [9] 94.6% | [17] 76.2% | [10] 114% | [11] 73.2% | [12] 60.1% | [14] 28.9% | [15] 91.8% | [16] 79.5%
active: [1] -26.9%

C=C(C)[C@@H]1CC[C@]2(C(=O)OC)CC[C@]3(C)[C@H](CC[C@@H]4[C@@]5(C)CC/C(=N\OCCC(=NCCC#N)NOCCC#N)C(C)(C)[C@@H]5CC[C@]43C)[C@@H]12
active: [1] 1.86% [100 µM] | [2] 3.28% [100 µM] | [7] -34.5% [100 µM] | [10] 4.4% [100 µM] | [14] 4.16% [100 µM]
inactive: [3] 13.2% [100 µM] | [4] 50.6% [100 µM] | [6] 18.8% [100 µM] | [8] 24.3% [100 µM] | [9] 17.1% [100 µM] | [17] 15.1% [100 µM] | [11] 14.6% [100 µM] | [12] 22% [100 µM] | [15] 26.9% [100 µM] | [16] 10.9% [100 µM]

O=S(=O)(/N=c1/n(-c2ccccc2)nc2n1CCN2C1=NCCN1)c1ccc(-c2ccccc2)cc1
inactive: [1] 67.4% | [2] 96.8% | [3] 103% | [4] 96.6% | [5] 100% | [6] 95.4% | [7] 101% | [9] 104% | [17] 94% | [10] 97.9% | [11] 94.4% | [12] 98.3% | [13] 97.8% | [14] 95.6% | [15] 101% | [16] 103%
